Assay outcomes deposited in PubChem by National Center for Advancing Translational Sciences (NCATS).
DT40 TDP1 CPT: growth inhibition of DT40 Tdp1-/-;hTDP1 cells with camptothecin (screen for TDP1 inhibitors). chicken DT40 Tdp1-/-;hTDP1 cells + 20 nM CPT, ATP luminescence, 48 h. Potency, µM (titrated, usually from 46.2 µM), for inactives: top-dose activity change, negative = growth inhibition, most hits filed as inhibitors. 420,000 tested, 12% active. AID 686979; note: nearly all actives have a fitted effect of over 55% in size
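Cell growth measured by CellTiter-Glo luminescence after a minimum 48 h, 37 C compound exposure with 20 nM CPT in Tdp1-knockout DT40 cells stably expressing hTDP1, seeded 400/well; qHTS titration format.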
KB-3-1 tox: kills parental KB-3-1 adenocarcinoma cells; AID 1347075; KB-3-1 viability, CellTiter-Glo ATP luminescence, 72 h; Potency, µM (top dose mostly 46.1 µM), usual class: cytotoxic; 400,000 tested, 1.4% active; note: nearly all actives have a fitted effect of over 60% in size
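Using CellTiter-Glo luminescence, growth of non-resistant KB-3-1 adenocarcinoma cells is assessed 72 h after pin-tool compound addition at 37 °C. Normalized responses across the concentration series yield fitted curves.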
HT1080 IDH1KD tx: kills HT-1080 cells with IDH1 knockdown | HT-1080 IDH1 knockdown viability, ATP luminescence, 48 h | Potency, µM (doses to about 46.1 µM), without a hit: at the top dose activity, negative = toxicity, hits mostly cytotoxic | 360,000 tested, 2% active | AID 686971;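 note: 0% = DMSO wells and -100% = cell-free medium wells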
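HT-1080-IDH1KD cells (IDH1 knocked down), 750/well in RPMI with 5% FBS, treated with compound 48 h at 37 degrees C. Viability by CellTiter-Glo luminescence, normalised to DMSO and no-cell wells; concentration-response curves classed.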
DT40 TDP1 no CPT: qHTS for Inhibitors of human tyrosyl-DNA phosphodiesterase 1 (TDP1): qHTS in cells in absence of CPT; DT40 Tdp1-/- hTDP1 cells, no CPT, ATP luminescence, 48 h; Potency, µM (doses to about 46.2 µM), for inactives: top-dose activity change, negative = growth inhibition, actives largely listed as inhibitors; 420,000 tested, 15% active; note: nearly all actives have a fitted effect of over 55% in size
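No-CPT arm: Tdp1-/-;hTDP1 DT40 cells (400/well) plus compounds, incubated ≥48 hr at 37 °C. Readout CellTiter-Glo luminescence.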
HT1080-NT tox: kills 2HG-producing HT-1080-NT fibrosarcoma cells | HT-1080-NT fibrosarcoma viability, CellTiter-Glo ATP luminescence, 48 h | Potency, µM (highest dose often 46.1 µM), for inactives: top-dose activity, negative = less viability, usual class: cytotoxic | 360,000 tested, 1.6% active;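 note: NT is the 2HG producing partner of a matched IDH1 knockdown line; 0% = DMSO-treated cells and -100% = media-only wells without cells; nearly all actives have a fitted effect of over 55% in size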
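Compounds were tested in concentration-response format on HT-1080-NT cells for 48 hours at 37 degrees C. Cell viability came from CellTiter-Glo luminescence; curves were classified by r2, response magnitude and activity.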
KB-V1 MDR tox: KB-V1 MDR subline cytotoxicity; KB-V1 MDR cells viability, CellTiter-Glo, 72 h; Potency, µM (titrated, usually from 46.1 µM), actives largely listed as cytotoxic; 400,000 tested, 3.4% active; note: nearly all actives have a fitted effect of over 60% in size
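Cells of the MDR subline KB-V1 are plated, dosed with compound at multiple concentrations, and incubated 72 h at 37 degrees C; CellTiter-Glo is then added and luminescence read after 10 min.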
Numbers without * were called inactive; i = inactive; ? = inconclusive; nt = no result given; [ ] = dose if it differs, or a comment. Sampled rows, rich in hits. Any-hit rate of the full collection: about 19%. Calls come from the whole dose curve; as a rule, active = well fitted curve in the direction sought with a large enough effect; inconclusive = small, poorly fitted or top-dose-only effect, or another doubt; inactive = no such curve, though single readings can be large; an effect the other way counts as inactive or inconclusive. Unless noted, % is set by controls: 0 for no effect and ±100 for the full control effect; potency is the fitted concentration of half-maximal effect.

SMILES	DT40 TDP1 CPT	KB-3-1 tox	HT1080 IDH1KD tx	DT40 TDP1 no CPT	HT1080-NT tox	KB-V1 MDR tox
Cc1ccc(NS(=O)(=O)c2c(C(=O)N3CCCCCC3)c(C)n(C)c2C)c(Cl)c1	?	i	0.4%	?	-0.5%	i
Cc1ccc(C)c(S(=O)(=O)C(C#N)c2nc3ccccc3nc2N2CC(C)OC(C)C2)c1 (stereo not drawn)	?	18.4µM*	?	?	?	?
Cc1ccc(C(=O)Nn2cnnc2)cc1	6.8%	i	10.9%	-3.9%	23.5%	i
CN(C)C(=O)c1ccc(-c2nc(Nc3ccc(F)cc3)c3ccccc3n2)cc1	?	nt	nt	23.1µM*	nt	nt
O=C(N/N=C/c1ccc(OC(=O)c2cccs2)cc1)c1cccc(F)c1	23.1µM*	i	-26.7%	20.6µM*	6.0%[9.24 µM]	i
CCOC(=O)C1=C(COC(=O)CSc2ccc(C)cc2)NC(=O)NC1C (stereo not drawn)	1.9%	i	1.3%	13.3%	1.0%	?
Cc1cccc(-c2cc3nc(C)cc(C)n3n2)c1	0.6%	i	-15.2%	?	-5.5%	i
COc1ccc(NC(=O)COC(=O)c2cccc(S(=O)(=O)N(C)C)c2)cc1	1.9%	i	11.1%	9.7%	19.8%	?
CCc1ccccc1NNC(=O)c1snnc1C	-2.7%	i	?	?	11.6µM*	i
O=C(Cc1ccccc1[N+](=O)[O-])OCC(=O)c1ccccc1Br	-10.5%	i	8.0%	12.1%	-1.4%[9.24 µM]	?
Cc1cc(C(=O)Nc2c(C)nn(Cc3ccc(F)cc3)c2C)on1	7.7%	i	2.2%	-13.4%	3.9%	i
Nc1nc2c(ncn2[C@@H]2O[C@H](CNCc3ccc(Oc4cc(-n5cccn5)ncn4)cc3)[C@@H](O)[C@H]2O)c(=O)[nH]1	-0.7%	i	24.5%	18.0%	20.0%	i
Cc1ccc(S(=O)(=O)N(C)c2ccc(OC(C)C(=O)N(C)c3ccccc3)cc2)cc1 (stereo not drawn)	14.6µM*	i	-8.2%	18.4µM*	1.0%	?
O=C(CN1CCN(C(=O)CCC(=O)N2CCC(c3ccccc3)=N2)CC1)Nc1cccc(F)c1	16.4µM*	i	-3.9%	16.4µM*	-11.3%	?
CCC(=O)N1Cc2cc(C(=O)Nc3nccs3)nc(-c3cccc(-c4ccccc4OC)c3)c2[C@H]1CCO	?	i	?	16.4µM*	?	?
COc1ccc(S(=O)(=O)N2CC3C4C=CC(C4)C3C2)cc1 (stereo not drawn)	-4.5%	i	4.8%	-15.7%	0.0%	i
O=C(NCc1ccccc1)c1cccc(NC(=O)C2CC2)c1	-4.4%	i	-1.4%	-18.2%	3.7%	i
COc1ccc(C(=O)NCC(=O)N/N=C/c2cn(C)c3ccccc23)cc1OC	-9.7%	i	-6.5%	1.2%	-14.1%	?
Cc1ccc(NC(=O)c2ccc(=O)[nH]c2)cc1S(=O)(=O)N1CCCCC1	-20.9%	i	-5.2%	-12.6%	-4.8%	i
CN(C)c1ccc(CNC(=O)CCS(=O)(=O)c2ccc3c(c2)n(C)c(=O)c(=O)n3C)cc1	-10.1%	i	0.6%	-2.5%	-0.8%	i
Cc1c(=O)n(OCc2cccc(F)c2)c2ccccc2[n+]1[O-]	-5.7%	i	-7.9%	?	1.6%	?
COc1ccc(/C=C/c2nc(N)nc(-c3ccccc3O)n2)cc1OC	?	i	-19.9%	?	-13.4%	i
Cc1noc(C)c1CSCC(=O)Nc1nc2ccc(S(C)(=O)=O)cc2s1	?	i	-5.5%	-17.7%	2.8%	i
O=C(NC1CCCc2c1cnn2-c1ccccc1F)c1ccccc1N1CCOCC1 (stereo not drawn)	16.4µM*	i	0.2%	13µM*	-2.7%	i
COc1cc(/C=N/Nc2nc(Nc3ccccc3)nc(N3CCCCC3)n2)ccc1OCC(=O)O	?	i	25.8%	?	2.1%	i
SMILES	DT40 TDP1 CPT	KB-3-1 tox	HT1080 IDH1KD tx	DT40 TDP1 no CPT	HT1080-NT tox	KB-V1 MDR tox
O=C(NCc1ccc(Cl)nc1)c1csc([C@@H]2C[C@H](O)[C@@H](CO)O2)n1	-10.3%	i	28.2%	4.6%	9.2%	i
Cc1ccc(C(C)C)c(OCCCN(C)Cc2ccccc2)c1	16.4µM*	i	?	23.1µM*	-21.6%	11.6µM*
CSc1nc(N)n2nccc2n1	-3.7%	i	-0.7%	-2.3%	1.7%	i
C/C(=N\NC(=O)c1ccccc1OCCOc1ccccc1)c1ccccc1F	?	i	?	16.4µM*	?	?
CC(=O)O[C@@H]1CC2CCC1(C)C2(C)C (stereo partly drawn)	0.0%	nt	nt	-3.8%	nt	nt
CCN(CC)S(=O)(=O)c1ccc(-c2nnc3sc4cccc(C)c4n23)cc1	23.1µM*	i	-5.4%	?	-13.6%	i
CCCC1=C(C(=O)OCC)C(c2ccc(N(C)C)cc2)n2ncnc2N1 (stereo not drawn)	?	?	-23.4%	25.9µM*	-13.7%	18.4µM*
Cc1cc(NC(=O)CSc2nnc(-c3cccc(Cl)c3)o2)no1	?	?	?	16.4µM*	?	i
O=C(Cn1c(=O)oc2ccc(Cl)cc21)Nc1ccon1	8.0%	i	0.0%	-2.2%	-0.4%	i
COc1ccc(-n2ccc(-c3nn(-c4cccc(C(F)(F)F)c4)ccc3=O)n2)cc1	?	?	-5.0%	18.4µM*	-6.4%	i
C=CCN(C(=O)c1ccccc1)c1ccc(OC)cc1	12.6µM*	?	?	22.4µM*	?	i
CCN(CC)C(=O)Cn1c(=O)n(Cc2ccc(F)cc2)c(=O)c2sccc21	9.2µM*	i	-6.3%	?	-10.6%	i
O=C(CN1CCN(CC(=O)Nc2ccc3c(c2)OC2(CCCCC2)O3)CC1)Nc1cccc(F)c1	23.1µM*	i	-21.8%	16.4µM*	-5.1%	5.8µM*
Nc1ccn(CC(=O)NCc2ccc3[nH]ccc3c2)c(=O)n1	4.8%	i	2.6%	-3.0%	0.7%	i
N#CCC1c2ccccc2CCN1C(=O)Nc1cccc(C(F)(F)F)c1 (stereo not drawn)	?	?	?	?	12.6µM*	i
CCC(C)(C)NS(=O)(=O)c1cc(CN2C(=O)c3cccnc3C2=O)ccc1OC	-6.7%	i	-2.1%	1.2%	0.4%	i
